This is a sample that favours compounds with a hit; in the whole collection about 3.5% have one here.
MITF primary: inhibitors of human MITF; AlphaScreen MITF homodimerization, bead proximity signal; 650,000 tested, 0.91% active; AID 1259374; O75030; inhibition, % at 2.6 µM; in the data active = inhibition above about 50%;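 note: 0% = vehicle wells with protein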
Target sequence (O75030 whole entry, looked up): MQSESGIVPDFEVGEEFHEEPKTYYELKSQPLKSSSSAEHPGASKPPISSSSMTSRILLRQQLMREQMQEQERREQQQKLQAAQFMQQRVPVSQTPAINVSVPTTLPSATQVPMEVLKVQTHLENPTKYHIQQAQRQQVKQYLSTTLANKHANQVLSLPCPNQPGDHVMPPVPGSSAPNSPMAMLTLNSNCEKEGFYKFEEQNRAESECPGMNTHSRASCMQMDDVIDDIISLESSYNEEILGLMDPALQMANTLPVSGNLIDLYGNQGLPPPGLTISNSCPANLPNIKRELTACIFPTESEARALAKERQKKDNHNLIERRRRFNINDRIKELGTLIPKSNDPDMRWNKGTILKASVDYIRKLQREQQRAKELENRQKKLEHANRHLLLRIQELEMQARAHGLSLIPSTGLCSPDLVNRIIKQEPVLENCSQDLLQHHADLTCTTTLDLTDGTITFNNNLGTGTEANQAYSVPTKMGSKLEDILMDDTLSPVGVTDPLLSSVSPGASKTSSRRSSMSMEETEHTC
GPR151 activ: activators of human GPR151; Q8TDV0; PathHunter beta-arrestin GPR151 cells, luminescence; activation, % at 11.2 µM; 650,000 tested, 1% active; AID 1508602; in the data active = activation above about 4.9%;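 note: 0% = median of compound wells and 100% = cells with positive control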
FBW7 act: human FBW7 E3 ligase activation, primary screen | Q969H0 | AlphaScreen FBW7–phospho-cyclin E peptide binding, activator screen | normalized activity (activation), % at 26.1 µM | 650,000 tested, 0.13% active; in the data active = normalized activity above about 1.9%;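 note: purified mutant Fbw7 with reduced substrate affinity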
TEAD-YAP inh: TEAD-YAP interaction inhibition; HEK-TIYL cells, TEAD-Gal4/YAP UAS-luciferase luminescence; inhibition, % at 9.12 µM; 640,000 tested, 1.4% active; in the data active = inhibition above about 32%;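 note: 0% = median of test compound wells and 100% = reference inhibitor wells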
MITF inh conf: human MITF inhibition, confirmation; shares compounds with MITF primary; 4,700 tested, 16% active; AlphaScreen MITF homodimerization, biotin/His-MITF beads; inhibition, % at 2.6 µM;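 active = inhibition above a cutoff derived from the DMSO control wells, cut at about 28% in these data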;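 note: 0% = MITF dimer wells with DMSO only; inhibitors lower the bead chemiluminescence by keeping MITF from dimerizing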
AlphaScreen intf2: AlphaScreen optical interference, counter-screen | shares compounds with MITF primary | LysRS AlphaScreen counterscreen, signal interference, triplicate | inhibition, % at 2.6 µM | 4,700 tested, 7.6% active | AID 1259376;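 active = inhibition above a cutoff derived from the DMSO control wells, cut at about 30% in these data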
Numbers without * were called inactive.

How did COc1cc(CN2CCN(Cc3ccccc3Cl)CC2)c([N+](=O)[O-])cc1OC do in these assays?
MITF primary: 82*; GPR151 activ: 1; FBW7 act: 0; TEAD-YAP inh: 6; MITF inh conf: 6; AlphaScreen intf2: 13

Results for O=C(NCC1CCCO1)C1CCN(C(=O)c2cnn(-c3ccccc3)c2-n2cccc2)CC1 (stereo not given) ?
MITF primary: 0; GPR151 activ: 2; FBW7 act: 0; TEAD-YAP inh: -7

What do the screens show for `Nn1c(SCC(=O)NC(c2ccccc2)c2ccccc2)nnc1C1CC1`?
MITF primary: -19; GPR151 activ: -1; FBW7 act: 0; TEAD-YAP inh: 12

Results for CCCCCN(CCCCC)CC(=O)Nc1cc(C)nc2ccccc12 ?
MITF primary: 74*; GPR151 activ: 1; FBW7 act: 0; TEAD-YAP inh: -1; MITF inh conf: -2; AlphaScreen intf2: 3

How did Cc1ccc(C(=O)/C=C/c2ccc(-c3cccc(C(F)(F)F)c3)o2)cc1 do in these assays?
MITF primary: -1; GPR151 activ: 2; FBW7 act: 0; TEAD-YAP inh: 6

What do the screens show for `COc1ccc(CNC(=O)C/C(C)=N/NC(=O)Cc2csc(N)n2)cc1`?
MITF primary: -7; GPR151 activ: -1; FBW7 act: 0; TEAD-YAP inh: -24

What do the screens show for `O=C(Nc1ccc(O)c(-c2nc3ccccc3s2)c1)C1CC1`?
MITF primary: 14; GPR151 activ: 3; FBW7 act: 0; TEAD-YAP inh: 4

What do the screens show for `COc1cc(CN2CCC(N3CCCCC3)CC2)cc(OC)c1OC`?
MITF primary: 1; GPR151 activ: 1; FBW7 act: 0; TEAD-YAP inh: -7

What do the screens show for `COc1ccc(OC)c(CN2CCN(Cc3ccco3)CC2)c1`?
MITF primary: 79*; GPR151 activ: 1; FBW7 act: 0; TEAD-YAP inh: -4; MITF inh conf: 10; AlphaScreen intf2: 13

What do the screens show for `O=C(CCc1nnc(C2(c3ccc(Cl)cc3)CCC2)o1)NCCCc1cccnc1`?
MITF primary: -5; GPR151 activ: -1; FBW7 act: 0; TEAD-YAP inh: -18

Results for CCOC(=O)c1c(C)[nH]c(C(=O)N/N=C\c2ccccc2)c1C ?
MITF primary: 18; GPR151 activ: -1; FBW7 act: 0; TEAD-YAP inh: 18

How did CCCN1CCN(CC(=O)NC(C)c2cccc(Cl)c2)CC1 (stereo not given) do in these assays?
MITF primary: 92*; GPR151 activ: -1; FBW7 act: 0; TEAD-YAP inh: -7; MITF inh conf: 13; AlphaScreen intf2: 22

What do the screens show for `O=[N+]([O-])c1cccc(CN2CCN(Cc3ccccn3)CC2)c1`?
MITF primary: 101*; GPR151 activ: 0; FBW7 act: 0; TEAD-YAP inh: -2; MITF inh conf: -8; AlphaScreen intf2: -2

What do the screens show for `Cc1cccc(NCc2ccncc2)c1`?
MITF primary: 77*; GPR151 activ: -1; FBW7 act: 0; TEAD-YAP inh: 5; MITF inh conf: 21; AlphaScreen intf2: 20

Results for O=[N+]([O-])c1ccccc1CSc1n[nH]c(-c2ccccc2[N+](=O)[O-])n1 ?
MITF primary: 4; GPR151 activ: -2; FBW7 act: 0; TEAD-YAP inh: -11

What do the screens show for `COc1ccc(CC2(CO)CCN(Cc3cccnc3)CC2)cc1`?
MITF primary: -5; GPR151 activ: 1; FBW7 act: 0; TEAD-YAP inh: 6

Results for COCc1c(C(=O)N/N=C/c2ccc(Cl)cc2)nnn1-c1nonc1N ?
MITF primary: 6; GPR151 activ: 0; FBW7 act: 0; TEAD-YAP inh: 4

How did CCN1CCN(CCC(=O)Nc2ccccc2)CC1 do in these assays?
MITF primary: 24; GPR151 activ: -2; FBW7 act: 2; TEAD-YAP inh: 8

Results for Cc1cc(Cl)ccc1OCCN1CCNCC1 ?
MITF primary: 73*; GPR151 activ: 0; FBW7 act: 0; TEAD-YAP inh: 9; MITF inh conf: -4; AlphaScreen intf2: 0

What do the screens show for `CCN1CCN(CCCOc2ccc(C)cc2Cl)CC1`?
MITF primary: 68*; GPR151 activ: 0; FBW7 act: 0; TEAD-YAP inh: -6; MITF inh conf: 12; AlphaScreen intf2: 14

What do the screens show for `CCOc1ccc2cc(-c3nnc(Nc4ccc(F)cc4)s3)c(=O)oc2c1`?
MITF primary: 5; GPR151 activ: 0; FBW7 act: 0; TEAD-YAP inh: 10

How did O=S(=O)(NCC1(c2ccccc2)CCCC1)c1ccccc1 do in these assays?
MITF primary: 14; GPR151 activ: -1; FBW7 act: 1; TEAD-YAP inh: -9

Bioassay records from PubChem.
